The record followed here is PubChem BioAssay AID2685 (National Center for Advancing Translational Sciences (NCATS), 2010).

The whole screen tested about 320,000 compounds, of which about 2,100 (0.66%) were called active. Roughly 53% stayed inconclusive and do not appear here. This is one part of a sample in which actives are shown more often than they occur. Calls follow the shape of the dose curve; as a rule, active = well fitted inhibition curve with a large enough effect in the signal ratio, with a control signal flat (not every such curve was filed as active); inconclusive = small, poorly fitted or top-dose-only effect, or effect the other way, or a change in a side signal; inactive = flat fitted curve, though single readings scatter; the % refers to the signal ratio.
Potency is read from the fitted curve at half-maximal effect.

This assay is described as follows: qHTS Assay for Lipid Storage Modulators in Drosophila S3 Cells.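 As to cell number change: cells counted by Cell Tracker Red CMTPX staining in the red channel.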 To be noted: BODIPY lipid droplet fluorescence, 18-24 h, cells fed with added oleic acid; cell number change: measured here: cell count max response; series mostly up to 46.1 µM. In outline: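 Drosophila S3 cells got compounds at several concentrations plus oleic acid (400 uM solution). Laser-scanning cytometry with 488 nm excitation read lipid droplets at 500-530 nm and cells at 575-640 nm. Percent activity was relative to 20 uM Triacsin C.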
Take `COc1ccc(NC2CCCN(C(=O)CCOc3ccccc3)C2)cc1` (centres undefined): the Potency result was “inactive” and the cell number change was 2.67%.

As to `CCOc1ccccc1N1CC(C(=O)Nc2ccccc2N2CCCC2)CC1=O` (centres undefined), the Potency result was “inactive”.

As for `CC(=O)N1CCN(c2ccc(NC(=O)c3ccc(N4CCCC4)c([N+](=O)[O-])c3)cc2Cl)CC1`, the Potency result was “inactive”.

Regarding `Cc1cccc2c1N(CCCOc1ccccc1)C(=O)C2=O`, the Potency result was “inactive” and the cell number change was 4.6%.

As to `O=C(Nc1ccc(Cl)c(S(=O)(=O)N2CCOCC2)c1)c1ccc2c(c1)OCCO2`, the Potency entry is “inactive” and the cell number change is 19.2%.

In the case of `CCN1C(=O)[C@H]2[C@@H](c3ccc(C)cc3)N3C(=O)N(c4ccccc4)C(=O)[C@@]3(CC)[C@H]2C1=O`, the Potency result was “inactive” and the cell number change was determined as 16.2%.

As for `O=C(NCc1ccccn1)C1CCN(S(=O)(=O)c2cnc[nH]2)CC1`, the Potency result is “inactive” and the cell number change stood at -2.16%.

For `CC1CC(C)CN(CCCNC(=O)c2ccc(N3CCCC3=O)cc2)C1` (centres undefined), the Potency entry is “inactive” and the cell number change was -12.7%.

Turning to `CCc1ccc(S(=O)(=O)N(C(=O)c2ccncc2)c2ccc(OC(=O)c3ccncc3)cc2)cc1`, the Potency was 18.4 µM (active) and the cell number change is -8%.

As for `COc1ccc(NC(=O)CCC(=O)N/N=C/c2cccnc2)cc1`, the Potency entry was “inactive” and the cell number change stood at 1.18%.

As to `Cc1cccc(C2c3[nH]c4ccccc4c3CCN2Cc2cccn2-c2ncccn2)c1` (centres undefined), the Potency result is “inactive” and the cell number change was -27.2%.

`O=C(CNc1cccc(S(=O)(=O)N2CCOCC2)c1)Nc1ccccc1F`: the Potency entry was “inactive” and the cell number change stood at 4.62%.

Consider `CCCNc1ncnc2nc[nH]c12`, for which the Potency result was “inactive” and the cell number change was determined as 19.1%.

`CCOc1c([N+](=O)[O-])cc2c(C)c(C(=O)N3CCN(C)CC3)oc2c1OCC`: the Potency result was “inactive” and the cell number change was -1.04%.

As for `CC(=O)Oc1ccccc1N(C(C)=O)S(=O)(=O)c1ccc(C)cc1`, the Potency result was “inactive” and the cell number change worked out at -8.62%.

With `Cc1ccc(OCC(=O)OCC(=O)Nc2sccc2C(N)=O)cc1C`, the Potency entry was “inactive” and the cell number change is -3.96%.

Consider `C/C(=N/NC(=O)CN(c1ccccc1)S(=O)(=O)c1ccccc1)c1ccccc1O`, for which the Potency result was “inactive” and the cell number change is 19.6%.

`CCOc1ccccc1NC(=S)NC1CC2CCC1C2` (centres undefined): the Potency result was “inactive” and the cell number change was 6.16%.

In the case of `CC(=O)NCCC(=O)Nc1nc(-c2c[nH]c3ccccc23)cs1`, the Potency is 14.6 µM (active) and the cell number change is -1.21%.

In the case of `C[C@H](NC(=O)CCCOc1ccc(Cl)cc1Cl)c1nnc2ccccn12`, the Potency is 18.4 µM (active) and the cell number change is 5.34%.

Consider `COc1ccccc1CNC(=O)C1CCN(S(=O)(=O)c2ccc(N3CCCC3=O)cc2)CC1`, for which the Potency result is “inactive” and the cell number change was determined as 16.5%.

With `Cn1c(=O)oc2cc(S(=O)(=O)NCc3ccco3)ccc21`, the Potency result was “inactive” and the cell number change is 0.921%.

As for `Cc1cc(NC(=O)CSCC(=O)Nc2nc3ccc(F)cc3s2)no1`, the Potency is 11.6 µM (active) and the cell number change amounted to 9.73%.

Regarding `CSc1nc(-c2ccc(Cl)cc2Cl)[nH]c(=O)c1C#N`, the Potency was 32.6 µM (active) and the cell number change stood at -67%.

With `Cc1ccc(C(=O)C2=C(O)C(=O)N(Cc3cccnc3)C2c2ccc(Cl)cc2)o1` (centres undefined), the Potency result is “inactive” and the cell number change came out at 10.8%.

In the case of `CCOc1cc(-c2cc(-c3ccc(C)o3)nc(N)c2C#N)ccc1O`, the Potency entry is “inactive” and the cell number change is -0.884%.

On to `O=C(Nc1ccc2ccccc2c1)c1ccc2[nH]c(=O)c(=O)[nH]c2c1`, for which the Potency result is “inactive” and the cell number change was -10.4%.

For `COc1ccc2[nH]cc(CCNC(=O)COc3cc(C)cc4oc(=O)cc(C)c34)c2c1`, the Potency entry was “inactive” and the cell number change came to -0.087%.

Regarding `COc1ccc(-n2c(SCC(=O)NCC3CCCO3)nc3c([nH]c4ccccc43)c2=O)cc1OC` (centres undefined), the Potency result is “inactive” and the cell number change was -13.6%.

For the compound `O=C(O)C1CCCN(S(=O)(=O)c2ccc(-c3ccc(=O)[nH]n3)s2)C1` (centres undefined), the Potency result was “inactive” and the cell number change is -7.22%.

In the case of `COc1ccccc1CNC(=O)C(c1ccccc1)c1ccccc1`, the Potency entry was “inactive” and the cell number change was 13.6%.

Regarding `COc1ccc(Nc2cc(C)c3cc([N+](=O)[O-])ccc3n2)cc1`, the Potency result was “inactive” and the cell number change is 3.7%.

Consider `CCCNc1c(NS(=O)(=O)c2ccc3c(c2)CCCC3)c(=O)oc2ccccc12`, for which the Potency entry is “inactive” and the cell number change was -4.72%.

In the case of `O=C1[C@@H]2Cc3c([nH]c4ccccc34)C(c3ccc([N+](=O)[O-])cc3)N2C(=O)CN1C1CC1` (some centres undefined), the Potency result was “inactive” and the cell number change was 5.54%.

As to `Cn1c(=O)c2c(nc(NCc3ccco3)n2CC(O)CO)n(C)c1=O` (centres undefined), the Potency result was “inactive” and the cell number change was 9.76%.

As to `CCC(=O)N1CCN(c2ccc(NC(=O)c3ccc4c(c3)OCCO4)cc2)CC1`, the Potency entry is “inactive” and the cell number change is 25.3%.

For `CCOC(=O)c1[nH]ncc1CN1CCCC(C(=O)c2ccc(SC)cc2)C1` (centres undefined), the Potency result is “inactive” and the cell number change stood at 0.969%.

For `Cc1ccc(-n2ncc(C(=O)N3CCN(C(=O)c4ccco4)CC3)c2-n2cccc2)cc1`, the Potency result is “inactive” and the cell number change was -13.4%.

Consider `Cc1ccc(CSCC(=O)N(C)CC(=O)Nc2ccc(Cl)c(Cl)c2)cc1`, for which the Potency result is “inactive” and the cell number change was 1.04%.

For the compound `COc1ccccc1NC(=O)C1=C(C)Nc2nc(-c3ccccc3)nn2C1c1ccccn1` (centres undefined), the Potency result is “inactive”.

Regarding `O=C(O)CC1C(=O)NCCN1CCCc1ccccc1` (centres undefined), the Potency entry was “inactive”.

Turning to `CSc1ccccc1NC(=O)CN(c1cc(C)cc(C)c1)S(C)(=O)=O`, the Potency entry is “inactive”.

As for `CC(=O)c1ccc(OCC(=O)OCC(=O)Nc2sccc2C(N)=O)cc1`, the Potency is 3.66 µM (active) and the cell number change was -10.9%.

Turning to `Cc1nnc(NC(=O)c2sc3nc(-c4cccs4)cc(C(F)(F)F)c3c2N)s1`, the Potency was 9.2 µM (active) and the cell number change was 18.6%.

Take `O=C(O)c1c2c(nc3ccc(Cl)cc13)CCC2`: the Potency was 0.0517 µM (active).

With `N#CC(C(=O)Nc1ccccc1)=C1CCCCC1`, the Potency entry is “inactive”.

Turning to `CCCCN(c1ccccc1)S(=O)(=O)c1cccc2cccnc12`, the Potency result was “inactive”.

Turning to `Cc1cc(C)c(S(=O)(=O)Nc2nnc(C)s2)c(C)c1`, the Potency entry is “inactive” and the cell number change is -0.995%.

Regarding `CC(C)n1cnnc1SCC(=O)Nc1cccc(S(=O)(=O)N(C)c2ccccc2)c1`, the Potency result is “inactive” and the cell number change stood at -11.3%.

Turning to `CCOC(=O)C(N)CSC1CC(=O)N(c2ccc(OCC)cc2)C1=O` (centres undefined), the Potency entry was “inactive” and the cell number change was 8.77%.

Turning to `O=[N+]([O-])c1cc(C(F)(F)F)ccc1NCCCCNS(=O)(=O)c1ccc(Cl)cc1`, the Potency was 25.9 µM (active) and the cell number change came out at -16.8%.

On to `CC(C)(C)c1ccc(C(=O)N2CCC3(CC2)NCCc2[nH]cnc23)cc1`, for which the Potency result was “inactive” and the cell number change was 22.1%.

Consider `CCCn1c(-c2ccc(OC)cc2)nc2c(=O)n(C)c(=O)[nH]c21`, for which the Potency was 29.1 µM (active) and the cell number change is 11.6%.

In the case of `Cc1ccc(NC(=O)c2cccc(C(F)(F)F)c2)cc1NC(=O)c1[nH]cnc1C(N)=O`, the Potency was 0.517 µM (active) and the cell number change was -5.2%.

As for `COc1ccc(N(CC(=O)NCc2ccccc2OC)S(=O)(=O)c2ccccc2)cc1`, the Potency was 8.2 µM (active) and the cell number change was 10.9%.

For the compound `COc1ccc(N(C(=O)CNC(=O)c2cccs2)C(C(=O)NC2CCCC2)c2cccnc2)cc1` (centres undefined), the Potency result is “inactive” and the cell number change is 3.7%.

As for `O=C(Nc1ccc(N2CCOCC2)cc1)C1CC(=O)N(c2ccc(F)cc2)C1` (centres undefined), the Potency result is “inactive” and the cell number change turned out to be 18.8%.

For the compound `CCN(c1ccccc1)S(=O)(=O)c1cc(NC(=O)COC(=O)C2CC2)ccc1Cl`, the Potency result was “inactive” and the cell number change was determined as 6.19%.

In the case of `O=C(Cc1ccc(S(=O)(=O)N2CCOCC2)s1)Nc1ccc2c(c1)CCC2`, the Potency result is “inactive” and the cell number change is -23.1%.

As for `COc1ccccc1NC(=O)N1CCCC(CNC(=O)c2ccccc2Cl)C1` (centres undefined), the Potency result is “inactive” and the cell number change was found to be 21.5%.

For `O=C(O)c1cccc2c1C(=O)N(c1ccccc1)C2`, the Potency result is “inactive” and the cell number change is -2.23%.
